Compound activity (PubChem BioAssay)
Mtb FBA inh – inhibits M. tuberculosis FBA enzyme; purified M. tuberculosis FBA, fluorescence read-out; inhibition, % at 1 µM; 360,000 tested, 2.3% active
Autofluor counter – flagged as autofluorescent in microsphere protease counterscreen; compound autofluorescence counterscreen, microsphere flow cytometry; active compounds read high; fluorescence intensity (test concentration not listed); 360,000 tested, 3.1% active; in the data active = fluorescence intensity above about 16000; inconclusive = no clear call, values can overlap the other calls
Anthrax LF prot – blocks Bacillus anthracis lethal factor protease | 360,000 tested, 0.12% active | AID 588501 | multiplex microsphere protease cleavage assay, LF | inhibition, % at 10 µM | P15917; in the data active = inhibition above about 30%; inconclusive = no clear call, values can overlap the other calls
Target sequence (P15917 whole entry, looked up): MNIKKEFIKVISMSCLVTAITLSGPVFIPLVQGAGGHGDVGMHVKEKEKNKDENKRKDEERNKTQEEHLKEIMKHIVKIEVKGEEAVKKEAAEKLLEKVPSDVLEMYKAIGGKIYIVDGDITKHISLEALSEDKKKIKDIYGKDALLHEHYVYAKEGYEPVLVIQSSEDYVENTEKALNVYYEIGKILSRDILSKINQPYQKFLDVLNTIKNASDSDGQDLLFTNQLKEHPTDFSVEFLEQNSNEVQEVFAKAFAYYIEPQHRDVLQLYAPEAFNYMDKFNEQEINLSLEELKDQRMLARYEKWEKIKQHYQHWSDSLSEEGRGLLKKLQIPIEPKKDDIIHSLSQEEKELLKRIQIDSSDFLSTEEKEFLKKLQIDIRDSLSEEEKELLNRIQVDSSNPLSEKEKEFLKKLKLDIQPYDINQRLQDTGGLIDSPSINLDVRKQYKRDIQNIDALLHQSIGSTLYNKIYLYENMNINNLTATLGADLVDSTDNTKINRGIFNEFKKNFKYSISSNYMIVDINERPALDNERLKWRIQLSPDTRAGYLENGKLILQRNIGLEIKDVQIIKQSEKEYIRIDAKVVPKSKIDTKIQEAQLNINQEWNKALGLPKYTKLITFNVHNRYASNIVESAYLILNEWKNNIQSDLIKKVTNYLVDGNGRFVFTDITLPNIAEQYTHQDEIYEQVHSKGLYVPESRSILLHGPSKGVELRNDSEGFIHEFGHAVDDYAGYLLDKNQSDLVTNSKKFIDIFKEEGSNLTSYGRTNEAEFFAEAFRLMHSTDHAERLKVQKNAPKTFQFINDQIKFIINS
BoNT A protease – BoNT A light chain protease inhibition | inhibition, % at 10 µM | multiplex microsphere protease substrate cleavage, flow cytometry | AID 588499 | 360,000 tested, 0.17% active; in the data active = inhibition above about 30%; inconclusive = no clear call, values can overlap the other calls
GDH-TPI counter-1 – GDH-TPI coupled enzyme inhibition counter-screen; GDH-TPI coupled enzyme counterscreen, NADH absorbance; inhibition, % at 4.8 µM; 360,000 tested, 1.2% active; AID 588335; in the data active = inhibition above about 30%
BoNT F protease – inhibitors of Botulinum neurotoxin F light chain protease; Multiplex microsphere protease cleavage assay, flow cytometry; inhibition, % at 10 µM; 360,000 tested, 0.22% active; AID 588497; in the data active = inhibition above about 35%, passing the limit was not always enough; inconclusive = no clear call, values can overlap the other calls
Mtb FBA confirm – confirmation of M. tuberculosis fructose-bisphosphate aldolase inhibitors | shares compounds with Mtb FBA inh | purified M. tuberculosis FBA, fluorescence read-out | inhibition, % at 1 µM | 5,600 tested, 78% active | AID 651616
GDH-TPI counter-2 – counter-screen for M. tuberculosis FBA inhibitors: GDH-TPI coupled enzyme inhibition. shares compounds with Mtb FBA inh. GDH-TPI coupled enzyme counterscreen, fluorescence. inhibition, % at 1 µM. 5,600 tested, 81% active. AID 652141; in the data active = inhibition above about 10%
GDH-TPI dose – counter-screen for M. tuberculosis FBA inhibitors: GDH-TPI dose response. 170 tested, 79% active. IC50, µM. GDH-TPI coupled enzyme assay, fluorescence, artifact counterscreen. shares compounds with Mtb FBA inh; call rule not given here
Of the large screens only hits and unclear results are named; the others gave an inactive call (follow-up assays come after a bar, where shown). A selection: hits, their analogues and other compounds. The true share with any hit is near 6.6%. Rule as the data show it, unless noted: active = inhibition above about 27%; inactive = the rest.

CN(C)c1ccc(/C=C/c2ccc3c4ccccc4ccc3[n+]2-c2ccccc2)cc1	Mtb FBA inh 36, BoNT A protease 62, BoNT F protease active | Mtb FBA confirm 122 | GDH-TPI counter-2 101
O=C(Nc1nc2ccccc2[nH]1)c1ccccc1O	Mtb FBA inh 46.9 | Mtb FBA confirm active | GDH-TPI counter-2 active
CC(=O)Nc1ccc(C(=O)N2CCCC(c3cc(C(=O)NCc4cccnc4)no3)C2)cc1 (centres undefined)	none
CCOC(=O)C1=C(COC(=O)C2CC(=O)N(c3ccc(C)cc3)C2)NC(=O)NC1C (centres undefined)	Mtb FBA inh 65 (no result: Autofluor counter, Anthrax LF prot, BoNT A protease, BoNT F protease) | Mtb FBA confirm 138 | GDH-TPI counter-2 89
COC(=O)c1cccc(NS(=O)(=O)c2ccc(NC(C)=O)cc2)c1C	none
Cc1ccc(S(=O)(=O)Nc2nc3ccccc3nc2NCC2CCCO2)c(C)c1 (centres undefined)	Mtb FBA inh 29.5 | Mtb FBA confirm 108.1 | GDH-TPI counter-2 91.7
CCOC(=O)C1CCCCC12C(C#N)=C(N)Oc1n[nH]c(C)c12 (centres undefined)	none
CCn1ccnc1CNC(=O)c1ccc2oc(C(C)C)nc2c1	none
CS(=O)(=O)Nc1ccc(-c2cnc3cccnn23)cc1	none
Cc1ccc2[nH]c3c(=O)n(Cc4ccncc4)cnc3c2c1	Mtb FBA inh 29 | Mtb FBA confirm active | GDH-TPI counter-2 182
N#Cc1c(F)cccc1N1CCC(C#N)CC1	Mtb FBA inh 30.9, BoNT A protease inconclusive, BoNT F protease inconclusive | Mtb FBA confirm 154.1 | GDH-TPI counter-2 114.9
COc1ccc(CC(N)c2csc(Nc3ccc(C(=O)c4ccccc4)cc3)n2)cc1 (centres undefined)	none
COc1ccc(-n2c(N)c(C(=O)NCc3ccco3)c3nc4ccccc4nc32)cc1	Mtb FBA inh 97.8, GDH-TPI counter-1 31.7 | Mtb FBA confirm 44.5 | GDH-TPI counter-2 40.8
COc1cc(/C=N/NC(=O)c2cccc(NC(=O)c3ccccc3C)c2)ccc1O	none
CN(CCOc1ccccc1)C(=O)c1cc(S(=O)(=O)N2CCOCC2)ccc1Cl	Mtb FBA inh 30.6 | Mtb FBA confirm 146.1 | GDH-TPI counter-2 115.6
Cc1ccc(-n2nc3ccc(N)cc3n2)cc1C	Mtb FBA inh 27.4 | Mtb FBA confirm inactive | GDH-TPI counter-2 inactive | GDH-TPI dose 1.48
N#Cc1cc2cc3c(cc2nc1NCCNC(=S)NCCCN1CCOCC1)OCO3	Mtb FBA inh 69.5 | Mtb FBA confirm 133.1 | GDH-TPI counter-2 110.9
O=C(OC1CC2CC1[C@H]1CCCCN1C2=O)N1CCN(S(=O)(=O)c2ccccc2)CC1 (some centres undefined)	none (no result: Mtb FBA inh, GDH-TPI counter-1)
O=C(CCS(=O)(=O)Cc1ccc(Cl)cc1)NCCc1ccccc1	none
CN(C)c1cc2c3ccccc3n(C)c2cc1N	Mtb FBA inh 71 | Mtb FBA confirm 147 | GDH-TPI counter-2 134
O=S(=O)(Nc1cccc(-c2cn3c(n2)SCC3)c1)c1cccs1	Mtb FBA inh 32 | Mtb FBA confirm 98 | GDH-TPI counter-2 96
COc1ccc(OC)c(C(=O)C(=O)c2cc(OC)ccc2OC)c1	none
Cc1ccc(NC(=O)CCC(=O)N/N=C/C=C/c2ccccc2)cc1	none
Cn1c(-c2cccc(Br)c2)cnc1NCc1ccccc1O	BoNT F protease inconclusive
COc1ccccc1C(O)c1ncc(-c2cccc3ccccc23)[nH]1 (centres undefined)	Mtb FBA inh 60.3 | Mtb FBA confirm active | GDH-TPI counter-2 active
COc1cccc2[nH]c(C(=O)NCc3ccccc3)cc12	Mtb FBA inh 68, BoNT F protease inconclusive | Mtb FBA confirm 74 | GDH-TPI counter-2 73
CN1CCc2c1nc1ccccc1c2N (tested in a mixture with another compound)	Mtb FBA inh 29, BoNT F protease inconclusive | Mtb FBA confirm 96 | GDH-TPI counter-2 83
CC(=NNC(N)=S)c1ccc2cc3c(cc2c1)OCO3	none
CC(C)(CNC(=O)c1cc(-c2ccc(Cl)s2)nc2ccccc12)N1CCOCC1	Mtb FBA inh 62 | Mtb FBA confirm inactive | GDH-TPI counter-2 inactive | GDH-TPI dose 2.9
CC(/C=C/c1ccccc1)=N\NC(=O)c1ccncc1	none
Cc1cc(OC(C)C(=O)NCC(O)c2ccccc2)c2c3c(c(=O)oc2c1)CCC3 (centres undefined)	Mtb FBA inh 77 | Mtb FBA confirm 32 | GDH-TPI counter-2 35
O=C(NCCc1ccc(O)c(Br)c1)c1ccc(Br)o1	none (no result: Mtb FBA inh, GDH-TPI counter-1)
Cc1ccc(/C(N)=N/OC(=O)/C=C/c2ccccc2)cc1	none
COc1ccc(-c2cc(-c3ccccc3)c(C#N)c(SCC(=O)O)n2)cc1	Mtb FBA inh 47 | Mtb FBA confirm inactive | GDH-TPI counter-2 inactive | GDH-TPI dose 2.5
Cc1cc(=O)oc2c(C)c(OCC(=O)NC3CC(C)(C)NC(C)(C)C3)ccc12	none
C[C@H]1C=C(C(=O)O)O[C@@H](OCc2ccc(CO)cc2)C1	none
N=c1oc2cc(O)ccc2cc1C(=O)Nc1ccc(Br)cc1	Mtb FBA inh 73.0 | Mtb FBA confirm inactive | GDH-TPI counter-2 15.4
Cc1cccn2c(=O)c3cc(C(=O)NCCCN4CCCC4=O)n(C)c3nc12	Mtb FBA inh 107.9 | Mtb FBA confirm inactive | GDH-TPI counter-2 inactive
C[C@@H]1CN([C@H](C)CO)C(=O)CCCn2nncc2CO[C@@H]1CN(C)S(=O)(=O)c1ccc2ccccc2c1	none
CC(C)Cc1nc(N2CCN(C(=O)C(C)C)CC2)c(C#N)c2c1CCC2	Mtb FBA inh 33 | Mtb FBA confirm 59 | GDH-TPI counter-2 41
CCCCC(=O)Nc1nc2ccc(C(=O)OC)cc2s1	none
Cc1ccc2nc3c(c(N)c2c1)CCN3c1ccccc1	Mtb FBA inh 29 | Mtb FBA confirm active | GDH-TPI counter-2 active
N#C/C(=C\c1ccccc1)C(=O)NNS(=O)(=O)c1ccc(Br)cc1	none
CN1CCN(NC(=O)c2cc(-c3ccc(Cl)s3)nc3ccccc23)CC1	Mtb FBA inh 73 | Mtb FBA confirm 65 | GDH-TPI counter-2 42
Cc1cc(C)c(C#N)c(Oc2ccccc2)n1	none
